Assay outcomes as filed in PubChem.
CBFb-RUNX1 inh: qHTS Assay for Compounds Blocking the Interaction Between CBF-beta and RUNX1 for the Treatment of Acute Myeloid Leukemia | AID 1477, 2009 | Potency, µM (top dose mostly 59.8 µM), most hits filed as inhibitors | AlphaScreen CBFb-His/RUNX1-biotin binding, biochemical | Runt-related transcription factor 1 (Homo sapiens) + Core-binding factor subunit beta … | 230,000 tested, under 10 active
Target sequence (Q01196 whole entry, looked up): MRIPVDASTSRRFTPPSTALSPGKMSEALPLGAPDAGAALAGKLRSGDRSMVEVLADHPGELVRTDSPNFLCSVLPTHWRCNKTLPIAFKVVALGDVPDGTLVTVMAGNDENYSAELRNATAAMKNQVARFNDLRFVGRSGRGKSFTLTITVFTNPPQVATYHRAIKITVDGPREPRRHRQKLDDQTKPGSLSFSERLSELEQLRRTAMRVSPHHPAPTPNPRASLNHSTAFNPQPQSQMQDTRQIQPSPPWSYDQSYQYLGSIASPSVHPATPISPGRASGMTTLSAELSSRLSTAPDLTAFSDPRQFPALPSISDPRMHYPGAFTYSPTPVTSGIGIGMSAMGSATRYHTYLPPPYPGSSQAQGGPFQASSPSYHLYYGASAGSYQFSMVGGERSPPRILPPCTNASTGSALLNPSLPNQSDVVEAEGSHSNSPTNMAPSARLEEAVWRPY
Target sequence (Q13951 whole entry, looked up): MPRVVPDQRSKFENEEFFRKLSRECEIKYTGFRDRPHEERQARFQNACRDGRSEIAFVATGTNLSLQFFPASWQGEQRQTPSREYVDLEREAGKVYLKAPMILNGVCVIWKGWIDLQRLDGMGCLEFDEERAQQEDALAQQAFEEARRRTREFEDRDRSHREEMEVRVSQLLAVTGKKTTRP
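Interaction loss through any mechanism counts as activity. Pre-formed complex of His-CBF-beta and biotin-RUNX1 (30 nM apiece) is incubated with compound 15 min, then with 50 ng nickel and 50 ng streptavidin beads for 90 min before AlphaScreen detection.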
ALDH1A1 block: qHTS Assay for Inhibitors of Aldehyde Dehydrogenase 1 (ALDH1A1) | Aldehyde dehydrogenase 1A1 (Homo sapiens), P00352 | Purified ALDH1A1, NADH fluorescence, propionaldehyde substrate | Potency, µM (top dose mostly 75.3 µM), usual class: inhibitors | 7.3% of 220,000 active; active means well fitted inhibition curve with a large enough effect, not every such curve was filed as active; inconclusive means small, poorly fitted or top-dose-only effect, or another doubt; inactive means no such curve, though single readings can be large or run the other way
HttQ103 aggreg: qHTS Multiplex Assay to Identify Dual Action Probes in a Cell Model of Huntington: Aggregate Formation (GFP); PC12 HttQ103-GFP aggregates, Acumen cytometry, 40 h; Potency, µM (highest dose often 46.1 µM), hits mostly inhibitors; 1.1% of 220,000 active; AID 1688, 2009; further: nearly all actives have a fitted effect of over 60% in size
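Inducible Q103 Huntingtin exon 1–GFP PC12 line, 1500 cells/well in phenol red free DMEM with 5% equine and 5% calf serum. Tebufenozide 100 nM induced expression; compounds titrated; aggregates quantified by cytometry.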
HPGD inh: qHTS Assay for Inhibitors of HPGD (15-Hydroxyprostaglandin Dehydrogenase); 15-hydroxyprostaglandin dehydrogenase [NAD(+)] (Homo sapiens), P15428; purified HPGD, NADH fluorescence kinetic, PGE2 substrate; Potency, µM, hits mostly inhibitors; 4.3% of 150,000 active; active means well fitted inhibition curve with a large enough effect, not every such curve was filed as active; inconclusive means small, poorly fitted or top-dose-only effect, or another doubt; inactive means no such curve, though single readings can be large or run the other way
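20 nM HPGD preincubated 15 min at room temperature with compound in 50 mM Tris-HCl pH 8, 0.01% Tween 20. Started with 1 mM NAD+ and 30 uM prostaglandin E2; NADH fluorescence (360/450 nm) read 5 times over 30-s intervals, last minus first.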
KDM4E inh: qHTS Assay for Inhibitors of Human Jumonji Domain Containing 2E (JMJD2E) | 1.6% of 230,000 active | Lysine-specific demethylase 4E (Homo sapiens), B2RXH2 | Potency, µM (highest dose often 57.1 µM), usual class: inhibitors | JMJD2E catalytic domain, FDH-coupled NADH fluorescence (FDH is formaldehyde dehydrogenase); further: nearly all actives have a fitted effect of over 50% in size
HTT cytoprotect: qHTS Multiplex Assay to Identify Dual Action Probes in a Cell Model of Huntington: Cytoprotection (ATP); PC12 HTT-Q103 induced, cytoprotection, ATP luminescence, 40 h; Potency, µM (top dose mostly 56.4 µM), usual class: activators; 0.14% of 230,000 active; AID 1471, 2008; further: nearly all actives have a fitted effect of over 45% in size
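PC12 cells with ecdysone-inducible HTT exon 1 Q103-GFP, induced with 100 nM tebufenozide and co-treated with library compounds in a dose series (1536-well, 1500 cells/well). Cytoprotection read as ATP content by ATPlite luminescence.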
Of the large screens only hits and unclear results are named; the others gave an inactive call. Sampled rows, rich in hits. Any-hit rate of the full collection: about 9.8%. Unless noted, the call rests on the fitted dose curve; in most records, active means well fitted curve in the direction sought with a large enough effect; inconclusive means small, poorly fitted or top-dose-only effect, or another doubt; inactive means no such curve, though single readings can be large; an effect the other way counts as inactive or inconclusive.

COc1ccc(CNC(=O)CCCNS(=O)(=O)c2cccc3nonc23)cc1	ALDH1A1 block 14.1µM, HttQ103 aggreg 3.16µM, HTT cytoprotect 3.55µM
CC(=O)NCCc1nc2ccccc2n1CCc1ccccc1	none (no result: HPGD inh)
N=C1SC(CC(=O)Nc2ccccc2[N+](=O)[O-])C(=O)N1c1ccccc1 (centres undefined)	none (no result: ALDH1A1 block, HPGD inh)
O=C(CSc1ncnc2c1oc1ccccc12)NCc1ccco1	ALDH1A1 block 11.2µM, HPGD inh 8.91µM
COc1ccc(Oc2ncc3ncc(=O)n(CCc4ccccc4)c3n2)cc1	ALDH1A1 block 0.89µM (no result: CBFb-RUNX1 inh, HttQ103 aggreg, KDM4E inh)
O=C(O)c1ccccc1N/N=C/C1=C(N2CCOCC2)C(=C\c2ccccc2)/CC1	CBFb-RUNX1 inh inconclusive, KDM4E inh inconclusive (no result: ALDH1A1 block, HPGD inh)
O=C(O)NCC1CCCCC1 (tested in a mixture with another compound)	none (no result: CBFb-RUNX1 inh, HttQ103 aggreg, KDM4E inh)
NC1(C(=O)O)CCc2cc(P(=O)(O)O)ccc21 (centres undefined)	CBFb-RUNX1 inh inconclusive (no result: HttQ103 aggreg, HPGD inh, KDM4E inh)
COCCN(C(=S)Nc1c(C)cc(C)cc1C)C(C)c1cccnc1 (centres undefined)	ALDH1A1 block inconclusive, HPGD inh 7.9µM
CCc1c(C)nc2ccc(Br)cc2c1SCCC#N	HttQ103 aggreg 7.9µM
O=C1N/C(=C\c2ccc(N3CCOCC3)c(F)c2)C(=O)N1Cc1ccccc1	ALDH1A1 block inconclusive, KDM4E inh inconclusive
CSc1ccc(S(=O)(=O)N2CCN(Cc3ccc4c(c3)OCO4)CC2)cc1	ALDH1A1 block 14µM
COc1ccccc1-c1cc(C(=O)NCc2cccs2)no1	ALDH1A1 block inconclusive, HPGD inh 14µM, KDM4E inh inconclusive
COc1ccc(Br)cc1CNc1ccc(O)cc1	CBFb-RUNX1 inh inconclusive, ALDH1A1 block 10µM, HttQ103 aggreg inconclusive, KDM4E inh inconclusive
Cc1ccccc1C[C@H](C(=O)O)N1C(=O)c2ccc(C(=O)O)cc2C1=O	none (no result: ALDH1A1 block, HttQ103 aggreg, HPGD inh, KDM4E inh, HTT cytoprotect)
CCN(CC)S(=O)(=O)c1cccc(NC(=O)/C=C/c2cccc([N+](=O)[O-])c2)c1	ALDH1A1 block 7.9µM
O=[N+]([O-])c1ccccc1S(=O)(=O)NCc1ccco1	none (no result: HPGD inh)
Cc1ccc(C(=O)NCC2CCCO2)cc1N1CCCC1=O (centres undefined)	HPGD inh 11µM
C=CCn1c(=S)[nH]c2sc3c(c2c1=O)CCC3	ALDH1A1 block 11.2µM, HPGD inh 31.6µM
Clc1ccc2c(N3CCC(CCC4CCN(c5ncnc6cc(Cl)ccc56)CC4)CC3)ncnc2c1	none (no result: CBFb-RUNX1 inh, HttQ103 aggreg, KDM4E inh)
Cc1noc(C)c1-c1ccc2ncnc(NCc3ccccc3C(F)(F)F)c2c1	none (no result: ALDH1A1 block, HttQ103 aggreg, HPGD inh, KDM4E inh, HTT cytoprotect)
O=C(/C=C/NNC(=O)c1ccc(Br)cc1)c1ccccc1	ALDH1A1 block 10µM
Cc1cc(Cl)nc(Cl)c1C(=O)N1CCOCC1	none (no result: HPGD inh)
CC(=O)Nc1ccc(OCC[n+]2cccc(C(N)=O)c2)cc1	none (no result: HPGD inh)
COc1ccc(/C=N/NC(=O)CSc2ccccc2)cc1OC	ALDH1A1 block inconclusive
OC(CN1CCN(Cc2ccccc2)CC1)c1ccccc1 (centres undefined)	KDM4E inh inconclusive (no result: HPGD inh)
COc1ccc(C(=O)N2CCC3(CC2)CN(C(=O)Nc2ccccc2)C3)cc1	none (no result: CBFb-RUNX1 inh, HttQ103 aggreg, KDM4E inh)
Cc1ccc(OCCn2cc(Br)c(=O)[nH]c2=O)cc1	ALDH1A1 block 20µM
CN(CC(=O)Nc1cc([N+](=O)[O-])ccc1Cl)Cc1ccc(Br)cc1	ALDH1A1 block 10µM
CCn1nc([N+](=O)[O-])c(C(C#N)c2nc3cc(C(F)(F)F)ccc3s2)c(Cl)c1=O (centres undefined)	ALDH1A1 block 0.4µM, HPGD inh inconclusive (no result: CBFb-RUNX1 inh)
COc1ccc(Nc2cnn(-c3nc4ccccc4s3)c(=O)c2Cl)cc1	CBFb-RUNX1 inh inconclusive, ALDH1A1 block 8.9µM, HttQ103 aggreg inconclusive
CCOc1ccc2c(O)csc2c1	ALDH1A1 block 25µM
N#CC1=C(SCC(=O)Nc2ccccc2)NC(=O)CC1c1ccc(O)cc1 (centres undefined)	ALDH1A1 block inconclusive
O=C(c1ccc([N+](=O)[O-])cc1[N+](=O)[O-])N1CCCC1	none (no result: HPGD inh)
CS(=O)(=O)N1N=C(c2ccccc2)CC1c1ccc2c(c1)OCO2 (centres undefined)	ALDH1A1 block 2.4µM
CCOC(=O)C1=NN(C(=O)Cc2ccccc2)C(O)(C(C)(C)C)C1 (centres undefined)	ALDH1A1 block inconclusive (no result: HPGD inh)
CCOC(=O)COc1cc([N+](=O)[O-])cc2cccnc12	none (no result: HPGD inh)
CCc1nnc(NC(=O)CSc2nnnn2-c2cccc(C(=O)OC)c2)s1	ALDH1A1 block inconclusive, HPGD inh 14µM
COc1ccc(N=C/C=C2\C=C(c3ccccc3)OC(C)(C)O2)cc1	ALDH1A1 block 2.2µM, HttQ103 aggreg inconclusive
CC1=NOC(=O)/C1=C\c1ccc(-c2ccc(Cl)cc2Cl)o1	ALDH1A1 block 10µM, HPGD inh 1.8µM
CCOc1ccc(N2C(=O)CC(N3CCN(C(=O)c4ccco4)CC3)C2=O)cc1 (centres undefined)	ALDH1A1 block 8.9µM
C=CCSc1nnc(NC(=O)CSc2nc(CCC)cc(=O)[nH]2)s1	HttQ103 aggreg 11µM, HPGD inh 20µM
CC(C(=O)N1CCN(c2ccc([N+](=O)[O-])cc2)CC1)N1C(=O)C2CC=CCC2C1=O (centres undefined)	none (no result: HPGD inh)
Cc1[nH]c2ccc(-c3nnc(SCC(=O)NCc4ccco4)n3Cc3ccccc3)cc2c1C	ALDH1A1 block 32µM, HPGD inh 16µM
[S-]C(=Nc1ccc(Cl)cc1)N[n+]1ccccc1	HPGD inh 6.3µM (no result: HTT cytoprotect)
COCCn1c(C)cc(C2=NNC(=NC3CC3)SC2)c1C	none (no result: HPGD inh)
CN(C)c1ccc(C(C#N)c2ccccc2)nn1 (centres undefined)	ALDH1A1 block 10µM (no result: HPGD inh)
COc1ccc(CCNC(=O)c2cc(-c3ccc(C)cc3O)n[nH]2)cc1OC	HttQ103 aggreg inconclusive
COc1ccc(CN2C=C3C(=O)C(C)(OC(=O)C4CCCC4)C(=O)C=C3C=C2c2ccsc2)cc1 (centres undefined)	CBFb-RUNX1 inh inconclusive, KDM4E inh inconclusive
COC(=O)c1cc(C(=O)OC)cc(N2C(=O)CC(NNC(=O)c3ccccc3Br)C2=O)c1 (centres undefined)	none
COc1ccc(C(=O)N2CCN(S(=O)(=O)c3ccc(F)cc3)CC2)cc1OC	none (no result: HPGD inh)
Cn1c(C(=O)OCC(=O)NCC2CCCO2)cc2sccc21 (centres undefined)	HPGD inh 16µM
Cc1ccc(N(CC(=O)NCc2ccc(F)cc2)S(=O)(=O)c2cccs2)cc1	none
